# In PubChem BioAssay (EPA / NIEHS):
# Values joined by “and” are separate entries in the source; they are usually repeats but may differ in a detail not shown here. Equal values may be shown once. Where a structure was tested more than once in an assay, its records may differ in their call. Active and inactive are the calls of the source. The calls were made as follows: active = hit-call score of the fitted dose curve at least 0.9, where 1 is the maximum; inactive = score below 0.9.
# How the values were obtained:
# [1] = read-out: Thrombomodulin, THBD (gene 7056); assay: BSK_CASM3C_Thrombomodulin: BioMAP Diversity Plus: CASM3C Assay for Thrombomodulin Biomarker Activity (AID 2283051); conditions: primary human coronary artery smooth muscle cells; actives raise or lower the signal;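 also: thrombomodulin protein level measured by ELISA 24 h after dosing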
# [2] = read-out: Tissue Factor, F3 (gene 2152); assay: BSK_CASM3C_TissueFactor: BioMAP Diversity Plus: CASM3C Assay for Tissue Factor Biomarker Activity (AID 2283052); conditions: primary human coronary artery smooth muscle cells; actives raise or lower the signal;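 also: cell surface tissue factor protein level read by ELISA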
# [3] = read-out: Interferon-gamma inducible Protein 10 (IP10), CXCL10 (gene 3627); assay: BSK_hDFCGF_IP10: BioMAP Diversity Plus: hDFCGF Assay for Interferon-gamma inducible Protein 10 (IP10) Biomarker Activity (AID 2283053); conditions: primary human foreskin fibroblasts; actives raise or lower the signal
# Method in brief: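 Primary foreskin fibroblasts, human; 24 h compound exposure; IP-10 by ELISA; bidirectional fit vs DMSO.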
# [4] = read-out: Urokinase-type plasminogen activator receptor (uPAR), PLAUR (gene 5329); assay: BSK_CASM3C_uPAR: BioMAP Diversity Plus: CASM3C Assay for Urokinase-type plasminogen activator receptor (uPAR) Biomarker Activity (AID 2283054); conditions: primary human coronary artery smooth muscle cells; actives raise or lower the signal;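 also: cell-surface uPAR protein level quantified by ELISA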
# [5] = read-out: Vascular cell adhesion molecule 1 (VCAM1), VCAM1 (gene 7412); assay: BSK_CASM3C_VCAM1: BioMAP Diversity Plus: CASM3C Assay for Vascular cell adhesion molecule 1 (VCAM1) Biomarker Activity (AID 2283055); conditions: primary human coronary artery smooth muscle cells; actives raise or lower the signal;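 also: VCAM-1 protein level quantified by ELISA on the cells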
# [6] = read-out: Collagen III, COL3A1 (gene 1281); assay: BSK_hDFCGF_CollagenIII: BioMAP Diversity Plus: hDFCGF Assay for Collagen III Biomarker Activity (AID 2283056); conditions: primary human foreskin fibroblasts; actives raise or lower the signal
# Method in brief: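 Human foreskin primary fibroblasts were exposed to test chemicals for 24 h, after which collagen III was quantified by ELISA. Activity was fitted bidirectionally against DMSO as negative control and baseline.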
# [7] = read-out: Interleukin-8 (IL8), CXCL8 (gene 3576); assay: BSK_hDFCGF_IL8: BioMAP Diversity Plus: hDFCGF Assay for Interleukin-8 (IL8) Biomarker Activity (AID 2283058); conditions: primary human foreskin fibroblasts; actives raise or lower the signal
# Method in brief: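 hDFCGF human dermal fibroblasts; 24 h chemical exposure; IL-8 by ELISA; bidirectional curve fit vs DMSO baseline; gain or loss of signal scored.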
# [8] = BSK_hDFCGF_Proliferation: Cell Proliferation Assessment in the BioMAP Diversity Plus: hDFCGF Assay (AID 2283059); conditions: primary human foreskin fibroblasts;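 also: curves fitted for both rise and fall of signal versus DMSO baseline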
# Method in brief: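 Total protein read at 560 nm after 0.1% SRB staining of TCA-fixed human skin fibroblasts, […]. Activity is fitted in both directions relative to DMSO as baseline.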
# [9] = read-out: Macrophage colony-stimulating factor (MCSF), CSF1 (gene 1435); assay: BSK_hDFCGF_MCSF: BioMAP Diversity Plus: hDFCGF Assay for Macrophage colony-stimulating factor (MCSF) Biomarker Activity (AID 2283060); conditions: primary human foreskin fibroblasts; actives raise or lower the signal
# Method in brief: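 Human foreskin primary fibroblasts were treated with test chemical for 24 h, and M-CSF was then measured by ELISA. Data were fitted bidirectionally against DMSO as the negative control and activity baseline.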
# [10] = BSK_hDFCGF_SRB: Viability Assessment in the BioMAP Diversity Plus: hDFCGF Assay (AID 2283061); conditions: primary human foreskin fibroblasts;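 also: cells exposed to compound for 24 h before the read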
# Method in brief: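 Human foreskin primary fibroblasts were treated with compound and assessed 24 h after dosing. Total protein was measured by sulforhodamine B staining (0.1% SRB after 10% TCA fixation, 560 nm read) as a cytotoxicity marker, with bidirectional fitting against DMSO baseline.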
# [11] = read-out: TIMP metallopeptidase inhibitor 1 (TIMP1), TIMP1 (gene 7076); assay: BSK_hDFCGF_TIMP1: BioMAP Diversity Plus: hDFCGF Assay for TIMP metallopeptidase inhibitor 1 (TIMP1) Biomarker Activity (AID 2283062); conditions: primary human foreskin fibroblasts; actives raise or lower the signal
# Method in brief: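 Primary human foreskin fibroblasts in the hDFCGF system were dosed with compound for 24 h, then TIMP-1 was measured by ELISA. Activity was fitted bidirectionally relative to DMSO control; parallel SRB staining assessed cytotoxicity.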
# [12] = read-out: Monokine induced gamma interferon (MIG), CXCL9 (gene 4283); assay: BSK_hDFCGF_MIG: BioMAP Diversity Plus: hDFCGF Assay for Monokine induced gamma interferon (MIG) Biomarker Activity (AID 2283063); conditions: primary human foreskin fibroblasts; actives raise or lower the signal
# Method in brief: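 ELISA read-out of MIG from primary human dermal fibroblasts 24 h post-dosing. Gain or loss of signal fitted bidirectionally, DMSO as baseline.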
# [13] = read-out: Matrix Metallopeptidase 1 (MMP1), MMP1 (gene 4312); assay: BSK_hDFCGF_MMP1: BioMAP Diversity Plus: hDFCGF Assay for Matrix Metallopeptidase 1 (MMP1) Biomarker Activity (AID 2283064); conditions: primary human foreskin fibroblasts; actives raise or lower the signal
# Method in brief: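 hDFCGF primary fibroblasts (human foreskin); chemical added; 24 h; MMP1 by ELISA; bidirectional fit vs DMSO.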
# [14] = read-out: Vascular cell adhesion molecule 1 (VCAM1), VCAM1 (gene 7412); assay: BSK_hDFCGF_VCAM1: BioMAP Diversity Plus: hDFCGF Assay for Vascular cell adhesion molecule 1 (VCAM1) Biomarker Activity (AID 2283065); conditions: primary human foreskin fibroblasts; actives raise or lower the signal
# Method in brief: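 Primary human foreskin fibroblasts (hDFCGF system) were dosed with chemical and VCAM-1 was measured by ELISA 24 h later. Bidirectional curve fitting used DMSO as negative control and activity baseline.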
# [15] = read-out: Plasminogen activator inhibitor-1 (PAI1), SERPINE1 (gene 5054); assay: BSK_hDFCGF_PAI1: BioMAP Diversity Plus: hDFCGF Assay for Plasminogen activator inhibitor-1 (PAI1) Biomarker Activity (AID 2283066); conditions: primary human foreskin fibroblasts; actives raise or lower the signal
# Method in brief: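 Primary dermal fibroblasts (human foreskin), hDFCGF system; compound 24 h; PAI-1 by ELISA; bidirectional fit vs DMSO control.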
# [16] = read-out: Intercellular Adhesion Molecule 1 (ICAM1), ICAM1 (gene 3383); assay: BSK_KF3CT_ICAM1: BioMAP Diversity Plus: KF3CT Assay for Intercellular Adhesion Molecule 1 (ICAM1) Biomarker Activity (AID 2283067); conditions: primary human keratinocytes with fibroblasts; actives raise or lower the signal
# Method in brief: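 Human keratinocyte plus foreskin fibroblast primary co-culture was exposed to chemical for 24 h. ICAM-1 was then quantified by ELISA, and the data were fit bidirectionally against DMSO as the negative control and baseline.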
# [17] = read-out: Interferon-gamma inducible Protein 10 (IP10), CXCL10 (gene 3627); assay: BSK_KF3CT_IP10: BioMAP Diversity Plus: KF3CT Assay for Interferon-gamma inducible Protein 10 (IP10) Biomarker Activity (AID 2283068); conditions: primary human keratinocytes with fibroblasts; actives raise or lower the signal
# Method in brief: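 Human keratinocyte plus foreskin fibroblast primary co-culture exposed to test chemical for 24 h; IP-10 measured by ELISA. Concentration-response fitted bidirectionally against DMSO control as baseline.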
# [18] = read-out: Interleukin-1 alpha (IL1a), IL1A (gene 3552); assay: BSK_KF3CT_IL1a: BioMAP Diversity Plus: KF3CT Assay for Interleukin-1 alpha (IL1a) Biomarker Activity (AID 2283070); conditions: primary human keratinocytes with fibroblasts; actives raise or lower the signal
# Method in brief: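 Chemicals were dosed onto co-cultured human keratinocytes and foreskin fibroblasts, IL-1a was quantified by ELISA at 24 h, and activity was fitted in both directions relative to DMSO controls.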
# [19] = BSK_KF3CT_SRB: Viability Assessment in the BioMAP Diversity Plus: KF3CT Assay (AID 2283069); conditions: primary human keratinocytes with fibroblasts;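 also: fitted for both signal gain and loss against DMSO baseline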
# Method in brief: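 Keratinocytes co-cultured with foreskin fibroblasts (human primary); chemical added, 24 h; fix 10% TCA, stain 0.1% SRB, A560. Bidirectional fit vs DMSO.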
# [20] = read-out: Epidermal growth factor receptor (EGFR), EGFR (gene 1956); assay: BSK_hDFCGF_EGFR: BioMAP Diversity Plus: hDFCGF Assay for Epidermal growth factor receptor (EGFR) Biomarker Activity (AID 2283057); conditions: primary human foreskin fibroblasts; actives raise or lower the signal
# Method in brief: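 hDFCGF system, primary human foreskin fibroblasts; compound 24 h; EGFR measured by ELISA; DMSO = negative control/baseline; bidirectional fitting.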
structure (smiles),measurement,setting,value
OC1OC[C@@H](O)[C@H](O)[C@H]1O (some centres undefined),outcome,[1],inactive
same,outcome,[2],inactive
same,outcome,[3],inactive
same,outcome,[4],inactive
same,outcome,[5],inactive
same,outcome,[6],inactive
same,outcome,[7],inactive
same,outcome,[8],inactive
same,outcome,[9],inactive
same,outcome,[10],inactive
same,outcome,[11],inactive
same,outcome,[12],inactive
same,outcome,[13],inactive
same,outcome,[14],inactive
same,outcome,[15],inactive
same,outcome,[16],inactive
same,outcome,[17],inactive
same,outcome,[18],inactive
CC(=O)/C=C/C1=C(C)CCCC1(C)C,outcome,[1],inactive
same,outcome,[2],inactive
same,outcome,[3],inactive
same,outcome,[4],inactive
same,AC50,[5],0.016 µM (active)
same,outcome,[6],inactive
same,outcome,[7],inactive
same,outcome,[8],inactive
same,outcome,[9],inactive
same,outcome,[10],inactive
same,outcome,[11],inactive
same,outcome,[12],inactive
same,outcome,[13],inactive
same,outcome,[14],inactive
same,outcome,[15],inactive
same,outcome,[16],inactive
same,outcome,[17],inactive
same,outcome,[19],inactive
same,outcome,[18],inactive
O=C=NC1CCC(CC2CCC(N=C=O)CC2)CC1 (centres undefined),outcome,[1],inactive
same,outcome,[2],inactive
same,outcome,[3],inactive
same,outcome,[4],inactive
same,outcome,[5],inactive
same,outcome,[6],inactive
same,outcome,[7],inactive
same,AC50,[8],28.5 µM (active)
same,AC50,[9],4.84 µM (active)
same,outcome,[10],inactive
same,outcome,[11],inactive
same,outcome,[12],inactive
same,outcome,[13],inactive
same,outcome,[14],inactive
same,AC50,[15],25.6 µM (active)
same,outcome,[16],inactive
same,outcome,[17],inactive
same,outcome,[18],inactive
CC(=O)[C@H]1CC[C@H]2[C@@H]3CC=C4C[C@@H](O)CC[C@]4(C)[C@H]3CC[C@]12C,outcome,[1],inactive
same,outcome,[2],inactive
same,outcome,[3],inactive
same,outcome,[4],inactive
same,AC50,[5],9.48 µM (active)
same,outcome,[5],inactive
same,AC50,[6],5.69 µM (active)
same,outcome,[6],inactive
same,outcome,[7],inactive
same,outcome,[8],inactive
same,outcome,[9],inactive
same,outcome,[10],inactive
same,outcome,[12],inactive
same,outcome,[13],inactive
same,outcome,[14],inactive
same,outcome,[15],inactive
same,outcome,[16],inactive
same,outcome,[17],inactive
same,outcome,[18],inactive
Nc1cc([N+](=O)[O-])ccc1O,AC50,[1],20 µM (active)
same,outcome,[1],inactive
same,outcome,[2],inactive
same,outcome,[3],inactive
same,outcome,[4],inactive
same,outcome,[5],inactive
same,outcome,[6],inactive
same,outcome,[20],inactive
same,outcome,[7],inactive
same,AC50,[8],20 µM (active) and 10.8 µM (active)
same,outcome,[9],inactive
same,AC50,[10],1.16 µM (active) and 826 nM (active)
same,AC50,[12],1.88 µM (active)
same,outcome,[12],inactive
same,outcome,[13],inactive
same,outcome,[14],inactive
same,outcome,[15],inactive
same,outcome,[16],inactive
same,outcome,[17],inactive
same,outcome,[19],inactive
same,outcome,[18],inactive
CC(=O)O[C@]1(C(C)=O)CC[C@H]2[C@@H]3C[C@H](C)C4=CC(=O)CC[C@]4(C)[C@H]3CC[C@@]21C,outcome,[1],inactive
same,outcome,[2],inactive
same,outcome,[3],inactive
same,outcome,[4],inactive
same,outcome,[5],inactive
same,outcome,[6],inactive
same,outcome,[7],inactive
same,AC50,[8],0.0802 µM (active)
same,outcome,[9],inactive
same,outcome,[10],inactive
same,outcome,[11],inactive
same,outcome,[12],inactive
same,outcome,[13],inactive
same,outcome,[14],inactive
same,outcome,[15],inactive
same,outcome,[16],inactive
same,AC50,[17],2.55 µM (active)
same,outcome,[19],inactive
same,outcome,[18],inactive
